Data reported in the supplement of paper PMC3334620.
Over roughly 33,000 sequences, “E-score (-0.5 to 0.5)” has its median near -0.011; the highest 2% begin near 0.28. The sample holds the highest values, similar sequences and a random draw of the others, so the mix is not that of the screen.

Biological target: T1, Gcr1 (UniProt P07261)
T1 sequence: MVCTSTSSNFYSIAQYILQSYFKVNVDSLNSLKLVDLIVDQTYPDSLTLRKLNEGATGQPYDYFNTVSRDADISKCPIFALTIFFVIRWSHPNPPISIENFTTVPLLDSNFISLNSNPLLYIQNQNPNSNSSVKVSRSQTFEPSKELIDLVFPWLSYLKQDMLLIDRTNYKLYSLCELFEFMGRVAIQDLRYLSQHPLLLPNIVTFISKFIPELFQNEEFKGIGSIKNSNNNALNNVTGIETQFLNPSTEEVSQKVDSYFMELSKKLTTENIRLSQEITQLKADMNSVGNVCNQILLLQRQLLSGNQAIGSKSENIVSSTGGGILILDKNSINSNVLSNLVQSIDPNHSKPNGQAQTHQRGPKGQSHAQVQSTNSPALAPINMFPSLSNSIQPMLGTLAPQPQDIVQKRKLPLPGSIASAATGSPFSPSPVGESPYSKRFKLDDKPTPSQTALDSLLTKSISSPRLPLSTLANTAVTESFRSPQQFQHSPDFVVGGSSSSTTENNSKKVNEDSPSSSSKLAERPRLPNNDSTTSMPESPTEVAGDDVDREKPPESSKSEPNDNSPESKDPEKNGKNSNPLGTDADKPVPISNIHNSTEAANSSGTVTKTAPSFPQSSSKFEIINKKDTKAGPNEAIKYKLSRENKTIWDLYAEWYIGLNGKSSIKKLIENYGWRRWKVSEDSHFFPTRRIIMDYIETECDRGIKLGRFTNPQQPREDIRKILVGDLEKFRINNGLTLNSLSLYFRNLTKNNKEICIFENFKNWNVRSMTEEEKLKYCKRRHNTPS
Assay: PBM E-score (8-mer binding enrichment) (E-score (-0.5 to 0.5)); higher = stronger / more preferred TF binding
Conditions: protein concentration: 100 nM; construct: GST-full length
How it was run: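 Universal all-10-mer Agilent arrays, double-stranded by primer extension on fresh or once-stripped slides, were probed with about 100-200 nM GST-tagged yeast transcription factors made by PURExpress. Fluorescent anti-GST detected bound protein, and masliner normalised the scans. E-scores from the Universal PBM Analysis Suite were given to each ungapped eight-base word pooled with its reverse complement.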

Going from CATGCCTA to AAGAGAGC, the “PBM E-score” value falls from -0.112 to -0.276.

Going from GAGCCGTA to ATGGATAG, the “PBM E-score” value falls from 0.0183 to -0.00601.

First: AACGGGGA
Second: AGGATCCA
The “PBM E-score” value of the first is lower: -0.00775 for the first, 0.263 for the second.

Going from GGGATCAC to AGGATCCT, the “PBM E-score” value rises from -0.137 to 0.301.

Compared with ACGATCCT, AGAATCCC is higher in “PBM E-score” value: -0.0105 for the first, 0.321 for the second.

Going from AGGATCCC to AAGATCCT, the “PBM E-score” value falls from 0.379 to 0.0935.

Going from AGAATCCT to GAGATCCC, the “PBM E-score” value falls from 0.252 to 0.0362.

Going from GGGATCCC to AGAATCCA, the “PBM E-score” value falls from 0.419 to 0.249.

First: AGGATCCG
Second: CTGGTCGA
The “PBM E-score” value of the first is higher: 0.0808 for the first, -0.3 for the second.

Going from GGGCCAAC to AAATGCTT, the “PBM E-score” value falls from -0.13 to -0.208.

Compared with GCCGGCGC, AGCAAACT is higher in “PBM E-score” value: 0.0181 for the first, 0.0882 for the second.

First: GGGTTCAA
Second: GCCGGCTA
The “PBM E-score” value of the first is higher: -0.101 for the first, -0.145 for the second.

Going from GAAGGGAC to TGGATCAA, the “PBM E-score” value rises from -0.279 to -0.0326.

First: GTGATCCA
Second: TGGATCCA
The “PBM E-score” value of the first is lower: -0.0936 for the first, 0.317 for the second.

Going from CGGATCGC to GGGATCCA, the “PBM E-score” value rises from -0.0306 to 0.347.

Compared with CGGATCCC, GAGATCCA is lower in “PBM E-score” value: 0.341 for the first, 0.174 for the second.

First: CGGATCCA
Second: CGGATCCG
The “PBM E-score” value of the first is higher: 0.235 for the first, 0.212 for the second.

Going from AAATCAAA to TGAAAGCA, the “PBM E-score” value falls from 0.0655 to 0.00794.

First: GATACTGC
Second: ATCCGACA
The “PBM E-score” value of the first is lower: -0.205 for the first, -0.019 for the second.

Going from CGGTTAGC to GGCCTGCA, the “PBM E-score” value falls from -0.0704 to -0.237.

First: CACCAGAA
Second: TACCAGAA
The “PBM E-score” value of the first is lower: 0.15 for the first, 0.34 for the second.

First: CCCCAGAA
Second: GTCCAGAA
The “PBM E-score” value of the first is higher: 0.288 for the first, 0.0699 for the second.

Going from TTCCAGAA to AACCAGAA, the “PBM E-score” value falls from 0.287 to 0.281.

First: CCCCAGAG
Second: CCCCAGAC
The “PBM E-score” value of the first is lower: -0.0817 for the first, 0.0344 for the second.

First: GACCAGAA
Second: CTCCAGAA
The “PBM E-score” value of the first is higher: 0.131 for the first, 0.0346 for the second.

Compared with AACCAGAT, AACCAGAC is lower in “PBM E-score” value: 0.228 for the first, -0.0315 for the second.

Going from AAGTTTGG to AATCCAAA, the “PBM E-score” value rises from 0.179 to 0.205.

Going from ACTTCATG to GAACCCGA, the “PBM E-score” value rises from 0.0318 to 0.195.

Compared with CGTATCTC, ACTACGGG is lower in “PBM E-score” value: 0.0698 for the first, 0.00638 for the second.

Compared with AAAATCCA, GTCCACAA is higher in “PBM E-score” value: -0.012 for the first, 0.224 for the second.

Going from TTCCACAA to AACCAGTG, the “PBM E-score” value falls from 0.347 to -0.195.

Compared with CTCCACAA, AACCAGTA is higher in “PBM E-score” value: 0.0774 for the first, 0.315 for the second.

Going from TACCAGTA to CCCACCAG, the “PBM E-score” value falls from 0.224 to 0.0742.

Going from CGGGCCGC to AAGGTTCA, the “PBM E-score” value falls from 0.0123 to -0.179.

Compared with CCAGAAGA, ATAGAAGC is higher in “PBM E-score” value: 0.187 for the first, 0.315 for the second.

First: CTAGAAGC
Second: AAAGAAGC
The “PBM E-score” value of the first is lower: 0.154 for the first, 0.262 for the second.

First: GAAGAAGC
Second: CAAGAAGC
The “PBM E-score” value of the first is higher: 0.318 for the first, 0.24 for the second.

Going from CCAGAAGC to ATAGAAGG, the “PBM E-score” value falls from 0.357 to 0.0701.

First: GAAGACGC
Second: GAAGACGA
The “PBM E-score” value of the first is higher: 0.304 for the first, 0.198 for the second.

Compared with CAAGACGC, GCAGAAGC is lower in “PBM E-score” value: 0.238 for the first, 0.0881 for the second.

Going from CCGCAGCG to CCGGTACG, the “PBM E-score” value falls from 0.0315 to -0.0393.

Going from CGATAGAG to AGGCCTAA, the “PBM E-score” value falls from -0.0218 to -0.0235.

Compared with CCAGGTAA, GTTCTCAA is lower in “PBM E-score” value: -0.0543 for the first, -0.129 for the second.

First: AACAGACC
Second: ATGTCTAA
The “PBM E-score” value of the first is lower: -0.179 for the first, -0.0649 for the second.

Going from CCTTGATA to CTAGACGC, the “PBM E-score” value rises from -0.0119 to 0.0428.

Going from ATAGACGC to TAAGAAGA, the “PBM E-score” value falls from 0.377 to 0.243.

Going from CAAGAAGA to GAAGAAGA, the “PBM E-score” value falls from 0.354 to 0.183.

Compared with ATAGACGA, CTTCCTCA is higher in “PBM E-score” value: 0.248 for the first, 0.264 for the second.

First: GGCCTCCA
Second: GGCTTTCA
The “PBM E-score” value of the first is higher: 0.172 for the first, -0.109 for the second.

First: CACTGATC
Second: ACCTCCAT
The “PBM E-score” value of the first is higher: -0.142 for the first, -0.24 for the second.

First: GTCGGGGA
Second: AGATTGTA
The “PBM E-score” value of the first is higher: 0.102 for the first, -0.193 for the second.

Compared with CAGATTCA, AAGATTCC is higher in “PBM E-score” value: -0.0169 for the first, 0.271 for the second.

First: CAGATTCG
Second: CAGATTCC
The “PBM E-score” value of the first is lower: 0.037 for the first, 0.388 for the second.

First: GAGATTCC
Second: GAGATTCA
The “PBM E-score” value of the first is higher: 0.363 for the first, -0.0394 for the second.

First: AGTAACTC
Second: CGTGGAAA
The “PBM E-score” value of the first is lower: -0.155 for the first, 0.0989 for the second.

First: ATTGGAAG
Second: AGTGGAAG
The “PBM E-score” value of the first is lower: 0.363 for the first, 0.442 for the second.

First: AGTGGAAT
Second: CGTGGAAG
The “PBM E-score” value of the first is higher: 0.39 for the first, 0.0771 for the second.

Going from CATGGAAG to AGTGGAAA, the “PBM E-score” value rises from -0.0984 to 0.0918.

First: AGTGGAGC
Second: AGTGGAGG
The “PBM E-score” value of the first is higher: 0.32 for the first, 0.082 for the second.

Going from CGTGGAGC to ATTGGAAC, the “PBM E-score” value rises from -0.0506 to 0.221.

Compared with ATTGGAAA, ATTGCCGA is lower in “PBM E-score” value: 0.0513 for the first, -0.127 for the second.

Going from TGAGGGAA to AGTCTATG, the “PBM E-score” value falls from -0.101 to -0.147.

Compared with ACCCTAGT, CGAGACGC is higher in “PBM E-score” value: -0.0547 for the first, 0.131 for the second.

Compared with CGGGTATC, CTCACACA is lower in “PBM E-score” value: 0.131 for the first, 0.1 for the second.

Compared with AGTGGACC, GGTGGAAC is higher in “PBM E-score” value: -0.0505 for the first, 0.0244 for the second.

First: AGGGGAAT
Second: AGTGGACA
The “PBM E-score” value of the first is higher: 0.341 for the first, -0.0203 for the second.

Going from AGTGGAAC to AGTGGACG, the “PBM E-score” value falls from 0.364 to 0.315.

First: AGGGGAAA
Second: AGGGGAAC
The “PBM E-score” value of the first is higher: 0.0362 for the first, -0.00862 for the second.

First: CGTGGAAC
Second: ACGAAACG
The “PBM E-score” value of the first is higher: -0.113 for the first, -0.14 for the second.

Compared with ATCGGGAC, AATTGTTC is lower in “PBM E-score” value: 0.0526 for the first, 0.0249 for the second.

Compared with AGCCTTGA, AGATGAGC is higher in “PBM E-score” value: -0.273 for the first, -0.102 for the second.

Going from ACTTCTCG to CCCCAAGC, the “PBM E-score” value rises from -0.0046 to -0.00278.

Going from CGTGAACG to ACGCAGAG, the “PBM E-score” value falls from 0.0112 to -0.141.

Going from ACGGGGTA to GTATCCCA, the “PBM E-score” value rises from 0.129 to 0.339.

First: GCATCCCC
Second: GAATCCCC
The “PBM E-score” value of the first is higher: 0.351 for the first, 0.0893 for the second.

Compared with GCATCCCA, GAATCCCA is higher in “PBM E-score” value: 0.309 for the first, 0.367 for the second.

Compared with ACATCCCC, AAATCCCA is higher in “PBM E-score” value: 0.0757 for the first, 0.107 for the second.

First: CCATCCCA
Second: ATATCCCA
The “PBM E-score” value of the first is lower: -0.053 for the first, 0.116 for the second.

First: CTATCCCA
Second: CCATCCCC
The “PBM E-score” value of the first is lower: -0.0348 for the first, 0.0989 for the second.

First: ACATCCCA
Second: ACAGGTAA
The “PBM E-score” value of the first is lower: 0.0139 for the first, 0.0538 for the second.

Compared with ACCATCCT, ATACTAGA is higher in “PBM E-score” value: 0.0586 for the first, 0.0992 for the second.

Compared with ACATGTGA, CTGGAAAA is higher in “PBM E-score” value: -0.0765 for the first, -0.00671 for the second.

First: ACTACTCG
Second: AGGCCTAG
The “PBM E-score” value of the first is higher: 0.0127 for the first, -0.214 for the second.

First: CGGTCGAG
Second: ACACGAAG
The “PBM E-score” value of the first is lower: 0.0179 for the first, 0.238 for the second.

First: ACACGAAT
Second: ACACGAAA
The “PBM E-score” value of the first is higher: 0.319 for the first, -0.131 for the second.

Going from AGGTTCGG to GAGAAAGA, the “PBM E-score” value falls from -0.0598 to -0.16.
